Rows were chosen to be rich in hits. Some 11% of all compounds tested hit in one or more screens of this group.
HPGD block: qHTS Assay for Inhibitors of HPGD (15-Hydroxyprostaglandin Dehydrogenase) | 15-hydroxyprostaglandin dehydrogenase [NAD(+)] (Homo sapiens), P15428 | Potency, µM, for inactives: at the top dose activity change, negative = inhibition, most hits filed as inhibitors | purified HPGD, NADH fluorescence kinetic, PGE2 substrate | hit rate 4.3% among 150,000; note: potency is the fitted concentration of half-maximal effect
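NADH formation kinetics: reaction with 30 uM PGE2 and 1 mM NAD+ (final), 20 nM enzyme, Tris-HCl pH 8 with Tween 20, after 15 min compound preincubation at room temperature. Fluorescence change, last versus first of five reads.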
ALDH1A1 inh: qHTS Assay for Inhibitors of Aldehyde Dehydrogenase 1 (ALDH1A1). Purified ALDH1A1, NADH fluorescence, propionaldehyde substrate. hit rate 7.3% among 220,000. Potency, µM (doses to about 75.3 µM), inactives show at the highest dose activity, negative = inhibition, most hits filed as inhibitors. Aldehyde dehydrogenase 1A1 (Homo sapiens), P00352;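 note: potency is the fitted concentration of half-maximal effect; plate controls were no enzyme wells and a reference inhibitor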
Target sequence (P00352 whole entry, looked up): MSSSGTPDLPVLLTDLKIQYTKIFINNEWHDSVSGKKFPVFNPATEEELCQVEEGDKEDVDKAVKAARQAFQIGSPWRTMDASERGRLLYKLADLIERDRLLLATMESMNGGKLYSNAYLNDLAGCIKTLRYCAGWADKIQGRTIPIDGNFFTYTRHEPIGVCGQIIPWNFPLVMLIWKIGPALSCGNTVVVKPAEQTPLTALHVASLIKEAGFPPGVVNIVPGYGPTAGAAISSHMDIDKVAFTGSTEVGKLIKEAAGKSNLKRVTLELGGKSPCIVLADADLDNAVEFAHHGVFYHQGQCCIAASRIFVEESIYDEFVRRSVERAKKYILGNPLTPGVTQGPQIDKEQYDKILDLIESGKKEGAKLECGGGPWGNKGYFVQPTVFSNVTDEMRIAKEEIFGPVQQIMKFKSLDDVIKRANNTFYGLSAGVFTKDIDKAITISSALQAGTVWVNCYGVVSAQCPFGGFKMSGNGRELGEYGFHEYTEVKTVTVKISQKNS
PNC inhibitor: High Content Assay for Compounds that inhibit the Assembly of the Perinucleolar Compartment | PC3M PTB-GFP, PNC prevalence imaging, 16 h; stronger effect = lower value | activity change (PNC), negative = inhibition, % at 10 µM | hit rate 3.1% among 140,000;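 active = readout at or below -70, meaning at least 70% loss of cells showing the perinucleolar compartment, a nuclear body marking cancer cells; inconclusive = readout between -30 and a set limit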;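 note: plate controls were DMSO wells for no effect and camptothecin positive control wells for full effect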
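PC3M cells stably expressing PTB-GFP, 750–1000 cells/well, treated 16 h at 37 °C with compound (23 nl of library stock), in duplicate. After paraformaldehyde fixation and Hoechst stain, imaged at 20x; PNC prevalence scored by image analysis.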
KDM4E inh: qHTS Assay for Inhibitors of Human Jumonji Domain Containing 2E (JMJD2E). Lysine-specific demethylase 4E (Homo sapiens), B2RXH2. JMJD2E catalytic domain, FDH-coupled NADH fluorescence (FDH is formaldehyde dehydrogenase). Potency, µM (series often up to 57.1 µM), for the others: at the top dose activity change, negative = inhibition, most hits filed as inhibitors. hit rate 1.6% among 230,000;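 note: potency is the fitted concentration of half-maximal effect; 0% = wells with enzyme and -100% = buffer wells without enzyme; nearly all actives have a fitted effect of over 50% in size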
* hit, by the source's call; [ ] = remark or other dose. Unless noted, calls come from the whole dose curve; as a rule, active = well fitted inhibition curve with a large enough effect (not every such curve was filed as active); inconclusive = small, poorly fitted or top-dose-only effect, or another doubt; inactive = no such curve, though single readings can be large or run the other way. Unless noted, % is set by controls: 0 for no effect and ±100 for the full control effect.

Results for Cc1ccc(C(=O)Nc2nc(C)c(C(=O)Nc3ccc4c(c3)CCC4)s2)cc1 ?
HPGD block: inconclusive; ALDH1A1 inh: inconclusive; PNC inhibitor: -88.9*; KDM4E inh: inconclusive

How did CCOC(=O)C1CCCN(C(=O)c2cn(CC(C)C)c(=O)c3cc(OC)c(OC)cc23)C1 (centres undefined) do in these assays?
HPGD block: -26.8%; ALDH1A1 inh: inconclusive; PNC inhibitor: -100.0*; KDM4E inh: inconclusive

Results for O=C(NCc1ccco1)C(=O)N1CCCC1 ?
ALDH1A1 inh: 12.9%; KDM4E inh: 1.0%

Results for CCc1ccc(NC(=O)c2cc(C(C)C)on2)cc1 ?
HPGD block: -23.7%; ALDH1A1 inh: inconclusive; PNC inhibitor: 10.9; KDM4E inh: 1.4%

How did O=C(CNCCN1CCOCC1)Nc1ccccc1Sc1ccccc1 do in these assays?
HPGD block: -3.9%; ALDH1A1 inh: 31.6µM*; PNC inhibitor: 20.8; KDM4E inh: inconclusive

Results for NC1CONC1=O (centres undefined) ?
HPGD block: -8.1%; ALDH1A1 inh: 4.8%; KDM4E inh: -2.5%

What do the screens show for `O=C(CCC(=O)Nc1nnc(C2CCCCC2)s1)NCc1ccccc1`?
KDM4E inh: 3.6%

How did Clc1ccccc1-c1ccc2ncnc(NC3CCNCC3)c2c1 do in these assays?
ALDH1A1 inh: 13.6%

What do the screens show for `CCOc1cccc2cc(C(=O)Nc3ccccc3-c3ccccc3)c(=O)oc12`?
HPGD block: -15.2%; ALDH1A1 inh: 0.141µM*; PNC inhibitor: 59.4; KDM4E inh: -3.3%

What do the screens show for `Oc1ccc(Br)cc1C=Nc1ccc(Cl)cc1`?
ALDH1A1 inh: 7.0%; KDM4E inh: -7.7%

How did O=Cc1ccc(Oc2cnccn2)cc1 do in these assays?
ALDH1A1 inh: -6.5%; KDM4E inh: inconclusive

How did O=C(NNS(=O)(=O)c1ccc(Br)cc1)C1CCCCC1 do in these assays?
ALDH1A1 inh: -0.8%; KDM4E inh: -2.8%

Results for O=C(NS(=O)(=O)Oc1cccc(Cl)c1Cl)OC[C@@H]1CCCN2CCCCC12 (some centres undefined) ?
HPGD block: -7.5%; ALDH1A1 inh: 13.0%; PNC inhibitor: 10.5; KDM4E inh: 3.1%

How did N#CC1(C#N)CC(C=O)=C(N)C1(C#N)CC(=O)C12CC3CC(CC(C3)C1)C2 (centres undefined) do in these assays?
HPGD block: -1.7%; ALDH1A1 inh: 17.8µM*; PNC inhibitor: 18.2; KDM4E inh: -27.1%

How did O=C(/C=C/c1ccc2c(c1)OCO2)c1cccs1 do in these assays?
HPGD block: inconclusive; ALDH1A1 inh: inconclusive; KDM4E inh: 22.4µM*

What do the screens show for `O=C(NC(c1ccccc1)c1ccccc1)c1ccc(=O)[nH]n1`?
ALDH1A1 inh: 4.47µM*; KDM4E inh: 8.5%

What do the screens show for `CCNC(=O)COC(=O)/C=C/c1cccc([N+](=O)[O-])c1`?
ALDH1A1 inh: -5.6%; KDM4E inh: -17.9%

Results for Cc1ccc(NC2OC(CO)C(O)C(O)C2O)cc1 (centres undefined) ?
HPGD block: 0.6%; ALDH1A1 inh: -3.1%; PNC inhibitor: inconclusive; KDM4E inh: 0.0%

What do the screens show for `COc1cccc(/C=N/Nc2nccnc2Cl)c1O`?
ALDH1A1 inh: 5.5%; KDM4E inh: inconclusive

Results for Nc1ccc(C(=O)OCC(=O)N2CCc3ccccc3C2)cc1[N+](=O)[O-] ?
HPGD block: 12.6µM*; ALDH1A1 inh: 5.0%; PNC inhibitor: 38.8; KDM4E inh: 1.8%

How did O=C(CSc1ccc(F)cc1)Nc1ccc(C2SCCS2)cc1 do in these assays?
KDM4E inh: 4.5%

How did CCCN1C(=O)/C(=C/c2ccncc2)SC1=S do in these assays?
HPGD block: -12.5%; ALDH1A1 inh: 10µM*; PNC inhibitor: inconclusive; KDM4E inh: -9.1%

Results for COCCn1c(C)cc(C(=O)COc2cccnc2[N+](=O)[O-])c1C ?
ALDH1A1 inh: 5.62µM*; KDM4E inh: 3.3%

What do the screens show for `O=C(Nc1ccc2c(c1)OCO2)C1CCN(C(=O)c2ccc(Br)cc2)CC1`?
ALDH1A1 inh: inconclusive; KDM4E inh: -4.3%

What do the screens show for `NC(=O)c1cc[n+](CC2=C(C(=O)O)N3C(=O)[C@@H](NC(=O)[C@H](c4ccccc4)S(=O)(=O)[O-])[C@@H]3SC2)cc1`?
HPGD block: -6.4%; ALDH1A1 inh: -3.3%[20.9 µM]; KDM4E inh: -28.0%[25.5 µM]

How did COc1ccc(-c2nsc(SCC(=O)NCC3CCCO3)n2)cc1 (centres undefined) do in these assays?
ALDH1A1 inh: 25.1µM*; KDM4E inh: inconclusive

Results for O=C(N/N=C/c1ccc([N+](=O)[O-])cc1)c1ccc2nc[nH]c2c1 ?
HPGD block: -10.2%; ALDH1A1 inh: 6.31µM*; PNC inhibitor: -88.4*; KDM4E inh: -4.5%

What do the screens show for `CC(C)CCn1c(Oc2ccc(Cl)cc2)nc2c1c(=O)n(C)c(=O)n2C`?
HPGD block: -7.7%; ALDH1A1 inh: 7.94µM*; PNC inhibitor: 38.2; KDM4E inh: 1.6%

Results for Cc1ccccc1CSc1nnc2ccc(-c3ccncc3)nn12 ?
ALDH1A1 inh: -6.3%; KDM4E inh: -2.9%

What do the screens show for `O=C(N/N=C/c1ccco1)c1cc(-c2cccc(Br)c2)nc2ccccc12`?
HPGD block: inconclusive; ALDH1A1 inh: -2.0%; PNC inhibitor: 0.4; KDM4E inh: inactive

What do the screens show for `COCCNC(=O)c1ccc2c(c1)ncn2-c1ccc(F)c(F)c1`?
HPGD block: 2.51µM*; ALDH1A1 inh: -15.1%; PNC inhibitor: 68.6; KDM4E inh: 3.1%

Results for Cc1ccc(C(=O)NCc2ccc(Cl)c(Cl)c2)o1 ?
HPGD block: 12.6µM*; ALDH1A1 inh: 1.6%; PNC inhibitor: 18.5; KDM4E inh: 3.0%

How did Oc1c(C=Nc2ccccc2)sc(=S)n1Cc1ccccc1 do in these assays?
ALDH1A1 inh: 1.41µM*; KDM4E inh: 14.0%

What do the screens show for `NS(=O)(=O)c1ccc(NC(=S)N2CCN(c3cccc(Cl)c3)CC2)cc1`?
HPGD block: 25.1µM*; ALDH1A1 inh: -9.7%; PNC inhibitor: -26.5; KDM4E inh: -2.5%

Source: PubChem BioAssay (National Center for Advancing Translational Sciences (NCATS))
